Measurements as given in PubChem BioAssay.
Active and inactive are the calls of the source.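 Rule for the calls: active = inhibition at or above 50% relative to wild type and mutant plate controls; inactive = inhibition below 50%.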

test: loss of swimming-algae plug formation – whole organism, Chlamydomonas reinhardtii, WT vs cilia-less mutant, absorbance, 96-well, primary screen (AID 463189); conditions: Chlamydomonas reinhardtii gravitaxis, OD600 absorbance, 2 days; at 10 µM; hits give high values;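 note: 0% = wild type cc124 cells in DMSO and 100% = ciliumless bld1 mutant cells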

Q: With `c1ccc2c(N3CCNCC3)cccc2c1` as the compound, how does the inhibition read?
A: 5.44% (inactive)

Q: For `CC(C)Oc1cccnc1N(C)C1CCN(Cc2ccccc2)CC1`, which inhibition is on record?
A: 54.9% (active)

Q: With `N[C@@H](Cn1ccc(=O)[nH]c1=O)C(=O)O` as the compound, how does the inhibition read?
A: -4.9% (inactive)

Q: Which inhibition does the source give for `O=P(O)(O)C(Cl)(Cl)P(=O)(O)O` here?
A: 8.57% (inactive)

Q: For `C=CCN1CC[C@]23c4c5ccc(O)c4O[C@@H]2/C(=N/N=C2\CC[C@@]4(O)C6Cc7ccc(O)c8c7[C@@]4(CCN6CC=C)[C@@H]2O8)CC[C@@]3(O)C1C5`, which inhibition is on record?
A: 6.59% (inactive)
